Laboratory results reported in the supplement of paper PMC6555819.

How the values were obtained:
Assay in all cases: PBM binding z-score (relative to random genomic background probes); higher = stronger binding; sequences stand for … in GC…GCGATTGACAGCGTAGAATGAAGG
[1] = tested on: FXR:RXRa (NR concentration 270 nM, RXRa partner concentration 90 nM)
Procedure, shortened: (§1)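 Each nuclear receptor dimer, without ligand, was incubated for 1 h on custom Agilent 4×180K protein-binding microarrays. Binding was detected with antibodies against each partner (one per run), and scanned fluorescence was regression-normalized. The binding z-scores are referenced to random human genomic background probes.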

[2] = tested on: LXRa:RXRa (NR concentration 270 nM, RXRa partner concentration 90 nM)
Procedure, shortened: as §1

[3] = tested on: LXRa homodimer (NR concentration 270 nM)
Procedure, shortened: as §1

[4] = tested on: LXRb:RXRa (NR concentration 270 nM, RXRa partner concentration 90 nM)
Procedure, shortened: as §1

[5] = tested on: LXRb homodimer (NR concentration 270 nM)
Procedure, shortened: as §1

[6] = tested on: PPARa:RXRa (NR concentration 270 nM, RXRa partner concentration 90 nM)
Procedure, shortened: as §1

[7] = tested on: PPARg:RXRa (NR concentration 180 nM, RXRa partner concentration 90 nM)
Procedure, shortened: as §1

[8] = tested on: PPARg:RXRa 270nM:90nM, anti-RXR (NR concentration 270 nM, RXRa partner concentration 90 nM)
Procedure, shortened: as §1

[9] = tested on: PPARg:RXRa 30nM:10nM, anti-RXR (NR concentration 30 nM, RXRa partner concentration 10 nM)
Procedure, shortened: as §1

[10] = tested on: PPARg:RXRa 90nM:30nM, anti-RXR (NR concentration 90 nM, RXRa partner concentration 30 nM)
Procedure, shortened: as §1

[11] = tested on: PPARg:RXRa DBDmut IVT, anti-RXR (DBD mutation: RXRa K156A/R161A, NR concentration 270 nM, RXRa partner concentration 90 nM)
Procedure, shortened: as §1

[12] = tested on: PPARg:RXRa IVT, anti-PPARg (NR concentration 270 nM, RXRa partner concentration 90 nM)
Procedure, shortened: as §1

[13] = tested on: PPARg DBDmut IVT, anti-PPARg (DBD mutation: PPARg1 K132A/R137A, NR concentration 270 nM)
Procedure, shortened: as §1

[14] = tested on: PPARg homodimer (NR concentration 180 nM)
Procedure, shortened: as §1

[15] = tested on: PXR:RXRa (NR concentration 270 nM, RXRa partner concentration 90 nM)
Procedure, shortened: as §1

[16] = tested on: PXR homodimer (NR concentration 270 nM)
Procedure, shortened: as §1

[17] = tested on: RARa:RXR (NR concentration 270 nM, RXRa partner concentration 90 nM)
Procedure, shortened: as §1

[18] = tested on: RARa homodimer (NR concentration 270 nM)
Procedure, shortened: as §1

[19] = tested on: RARb:RXRa (NR concentration 270 nM, RXRa partner concentration 90 nM)
Procedure, shortened: as §1

| Sequence | PBM binding z-score [1] | PBM binding z-score [2] | PBM binding z-score [3] | PBM binding z-score [4] | PBM binding z-score [5] | PBM binding z-score [6] | PBM binding z-score [7] | PBM binding z-score [8] | PBM binding z-score [9] | PBM binding z-score [10] | PBM binding z-score [11] | PBM binding z-score [12] | PBM binding z-score [13] | PBM binding z-score [14] | PBM binding z-score [15] | PBM binding z-score [16] | PBM binding z-score [17] | PBM binding z-score [18] | PBM binding z-score [19] |
| --- | --- | --- | --- | --- | --- | --- | --- | --- | --- | --- | --- | --- | --- | --- | --- | --- | --- | --- | --- |
| CGAACTAGGTCATAGGACAGTGAAAGGCGACGTA | 3.51 | 2.47 | 0.169 | 1.66 | -0.283 | 5.07 | 9.06 | 7.62 | 6.41 | 7.72 | 7.81 | 8.5 | 0.801 | 1.9 | 1.2 | -0.212 | 2.17 | 0.173 | 3.5 |
| CGAACTCGGTCAAAGGACAGTGAAAGGCGACGTA | 0.719 | 0.857 | -0.21 | -0.0802 | -0.824 | 2.68 | 5.06 | 5.39 | 3.97 | 5.3 | 2.71 | 3.18 | -0.87 | 0.102 | -0.0185 | -0.567 | 0.43 | -0.278 | 2.56 |
| CGAACTAAGTCACCAGGACAGTGAAGAGGTTGGA | -0.00843 | -0.109 | -0.233 | -0.378 | -0.234 | 0.219 | 0.494 | 0.0365 | 0.0312 | -0.255 | 2.13 | 1.61 | -0.0362 | 0.131 | -0.257 | 0.203 | 0.00404 | -0.12 | 0.526 |
| CGAACTAGATCACCAGGACAGTGAAGAGGTTGGA | -0.196 | -0.468 | -0.072 | -0.702 | -0.495 | -0.082 | 0.66 | -0.0755 | -0.0214 | -0.286 | 3.19 | 1.58 | -0.163 | 0.192 | -0.455 | -0.0713 | -0.108 | -0.196 | -0.0219 |
| CGAACTAGGTCAAAGCACAGTGAAAGGCGACGTA | 3.1 | 2.6 | -0.247 | 1.56 | -0.247 | 5.18 | 8.01 | 6.88 | 5.18 | 7.17 | 7.81 | 8.43 | 5.29 | 3.43 | 1.01 | -0.325 | 1.71 | 0.149 | 3.8 |
| CGAACTAGGTCAACGGACAGTGAAAGGCGACGTA | 3.7 | 2.16 | -0.117 | 1.22 | -0.431 | 4.75 | 8.09 | 6.86 | 4.42 | 6.52 | 8.1 | 8.37 | -0.094 | 1.63 | 0.839 | -0.0597 | 1.77 | -0.351 | 3.89 |
